CYP2C19 act = activators of human cytochrome P450 2C19 | P33261 | recombinant CYP2C19, luciferin-H EGE luminescence; active compounds read high; 0 = fully inhibited enzyme, 1 = untreated enzyme | activation factor at 5 µM | 96,000 tested, under 10 active;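 active means activation factor of at least 2 at 5 µM in the primary screen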;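 further: 0 = wells with 2.5 mM tranylcypromine and 1 = vehicle-only wells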
CYP2C9 activ = CYP2C9 (human) activation; P11712; recombinant CYP2C9, luciferin-H conversion, luminescence; active compounds read high; factor 1 = untreated enzyme, 0 = blocked; activation factor at 5 µM; 1.4% of 96,000 active; AID 1024;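 active means activation factor of 2 or more for CYP2C9 at a 5 µM dose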;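 further: 0 = sulfaphenazole-blocked wells and 1 = vehicle-only wells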
Target sequence (P11712 whole entry, looked up): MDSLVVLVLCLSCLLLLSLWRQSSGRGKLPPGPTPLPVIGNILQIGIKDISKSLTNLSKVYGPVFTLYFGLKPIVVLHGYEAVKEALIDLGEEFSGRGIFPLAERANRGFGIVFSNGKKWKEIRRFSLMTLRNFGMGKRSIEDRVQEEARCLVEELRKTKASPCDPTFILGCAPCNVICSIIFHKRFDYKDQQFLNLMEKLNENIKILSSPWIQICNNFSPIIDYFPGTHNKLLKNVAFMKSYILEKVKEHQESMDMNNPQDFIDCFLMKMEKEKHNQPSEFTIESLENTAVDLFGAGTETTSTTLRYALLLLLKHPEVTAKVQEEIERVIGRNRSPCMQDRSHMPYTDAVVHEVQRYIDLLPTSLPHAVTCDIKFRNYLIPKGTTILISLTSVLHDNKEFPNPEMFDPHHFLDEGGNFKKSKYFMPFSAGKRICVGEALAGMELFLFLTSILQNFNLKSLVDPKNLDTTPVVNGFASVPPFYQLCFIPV
CYP2C19 inh = human CYP2C19 inhibition. P33261. CYP2C19 Supersomes, luciferin-H EGE luminescence, 30 min. inhibition, % at 5 µM. 21% of 96,000 active;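 active means CYP2C19 inhibition above a set limit at 5 µM in the primary screen, cut at about 50% in these data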;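 further: plate controls were negative control wells for no effect and 2.5 mM tranylcypromine positive control for full effect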
CYP2C9 inh = human CYP2C9 inhibition; CYP2C9 Supersomes, luciferin-H conversion, luminescence; 20% of 96,000 active; P11712; inhibition, % at 5 µM;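 active means blocking of liver enzyme CYP2C9 beyond about 50% at 5 µM, limit read from the data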
Starred values were filed as active, the others as inactive. Sampled rows, rich in hits. Any-hit rate of the full collection: about 31%.

SMILES | CYP2C19 act | CYP2C9 activ | CYP2C19 inh | CYP2C9 inh
COc1cc(C(=O)NCc2ccc(C)cc2)ccc1OCc1c(C)noc1C | 0.8 | 0.6 | 24 | 43
O=C(CCCn1c(=S)[nH]c2cc3c(cc2c1=O)OCO3)N1CCc2ccccc2C1 | 0.6 | 0.4 | 38 | 57*
CC1=NCC(C)c2c1[nH]c1ccccc21 (configuration not stated) | 0.9 | 1.1 | 12 | -5
O=C(Nc1cccn2ncnc12)c1ccc(Cl)cc1Cl | 0.9 | 1.5 | 7 | -52
CCOC(=O)C1CCN(C(=S)Nc2cccc(C)c2)CC1 | 0 | 0.8 | 96* | 24
CCOC(=O)Cn1c(=O)oc2cc(S(=O)(=O)N3CCn4c3nc3ccccc34)ccc21 | 0.9 | 1.2 | 15 | -18
O=S(=O)(NCCCc1ccccc1)c1ccccc1 | 0 | 0.3 | 98* | 70*
Cn1nccc1C(=O)c1ccc(Cl)cc1 | 0.4 | 0.8 | 58* | 23
Cc1cccc(C)c1NC(=O)Cn1c(=O)n(CCCC(=O)NCc2ccco2)c(=O)c2sccc21 | 0.9 | 0.2 | 14 | 78*
O=C(CN1C(=O)c2ccccc2S1(=O)=O)NCCSC1CCCCC1 | 0.9 | 0.8 | 11 | 24
CS(=O)(=O)N(CC(=O)N1CCC(C(N)=O)CC1)C1CCCCC1 | 1 | 1 | -3 | 4
COc1cccc(C2=NOC(C(=O)NCc3ccccc3)C2)c1 (configuration not stated) | 0.5 | 1.2 | 50* | -24
CCN(CC)S(=O)(=O)c1ccc2c(c1)nc(SCC(=O)NC1CC1)n2-c1ccccc1OC | 0.8 | 0.2 | 21 | 75*
Cc1cccc(Oc2cc(NC(=O)c3ccccc3)cc([N+](=O)[O-])c2)c1 | 1 | 0.7 | -2 | 29
COCCNC(=O)C(C)OC(=O)c1cc2sccc2n1C (configuration not stated) | 0.5 | 1.1 | 50 | -9
Cc1cccc(NC(=O)c2cccc(Cn3cc(Br)c([N+](=O)[O-])n3)c2)c1C | 0.9 | 0.9 | 7 | 8
O=C(c1ccc2c(=O)n3c(nc2c1)CCCCC3)N1CCN(Cc2ccccc2)CC1 | 0.4 | 0.3 | 55* | 73*
COc1ccc(N2CCN(S(=O)(=O)c3ccc4c(c3)CCCC4)CC2)c([N+](=O)[O-])c1 | 0.7 | 1.5 | 29 | -47
Cc1ccc2c(c1)C(c1ccccc1)N(C(=O)C(C)C)CC(=O)N2 (configuration not stated) | 0.9 | 0.7 | 6 | 34
COc1ccc(C2=NOC(C(=O)NCCCn3ccnc3)C2)cc1 (configuration not stated) | 0.2 | 0.2 | 84* | 84*
CC(=O)N(CCC(Cc1ccccc1)c1ccc2c(c1)OCO2)Cc1ccccc1F (configuration not stated) | 0.1 | 0 | 88* | 96*
CCSc1nnc(NC(=O)c2cccs2)s1 | 0.9 | 0.7 | 8 | 29
Cc1ccc(OCCn2c(C3CC(=O)N(Cc4ccccc4)C3)nc3ccccc32)cc1 (configuration not stated) | 0.7 | 0.2 | 33 | 84*
O=C(CN1C(=O)c2cccc3cccc(c23)C1=O)N1CCN(Cc2ccc3c(c2)OCO3)CC1 | 0.7 | 0.5 | 32 | 55*
O=C(Nc1ccc(Cl)cc1C(=O)NCc1cccnc1)c1ccco1 | 0.8 | 0.4 | 23 | 58*
SMILES | CYP2C19 act | CYP2C9 activ | CYP2C19 inh | CYP2C9 inh
CN(Cc1ccccc1)S(=O)(=O)c1ccc2c(c1)OCCO2 | 0.1 | 1.8 | 87* | -82
Cc1cc(C(=O)OCC(=O)N(C)C2CCS(=O)(=O)C2)c(C)n1-c1ccccc1 (configuration not stated) | 0.8 | 0.9 | 22 | 7
CCc1cc(/C(Cc2ccccn2)=N\O)c(O)cc1O | 0.5 | 0.4 | 46 | 62*
CCN(CCCNC(=O)COc1cc(=O)n(CC)c2ccccc12)Cc1ccccc1 | 0.9 | 1 | 6 | 2
COc1ccc(S(=O)(=O)Cc2ccc(C(=O)N3CCN(c4cc(Cl)ccc4C)CC3)o2)cc1 | 0.4 | 0.2 | 61* | 85*
O=C(CCCn1c(=O)c2sccc2n(CC(=O)NCc2ccco2)c1=O)NCc1ccco1 | 0.9 | 0.8 | 8 | 20
Cc1ccc(C(C(=O)NC2CCCCC2)N2CCN(C(=O)c3ccco3)CC2)cc1 (configuration not stated) | 0.5 | 0.7 | 47 | 27
COC(=O)c1cn(C(C)C(=O)NCc2ccco2)c2ccccc12 (configuration not stated) | 0.4 | 0.7 | 59* | 31
Cc1cccc(-c2nnc3sc(-c4ccccc4C)nn23)c1 | 0.1 | 0.2 | 89* | 81*
O=C(O)c1cccc(N2CCCCS2(=O)=O)c1 | 1.2 | 1.3 | -17 | -26
CCC(=O)N1CCc2cc(S(=O)(=O)NCCC(=O)N3CCN(c4ccccn4)CC3)ccc21 | 1.1 | 0.9 | -15 | 8
N#CC1(C#N)CC(C=O)=C(N)C1(C#N)CC(=O)c1ccc(F)cc1 (configuration not stated) | 1 | 0.9 | -5 | 8
Fc1ccc(-n2[nH]nnc2=S)cc1N1CCCC1 | 1 | 0.5 | -2 | 50*
Cc1cc(NC(=O)C2CCN(S(=O)(=O)c3cnc[nH]3)CC2)ccc1Br | 0.5 | 0.2 | 45 | 79*
COc1ncnc2c1NC(=O)CS2 | 1 | 1 | 5 | 0
COc1ccc(-c2coc3cc4oc(=O)cc(C)c4cc23)cc1F | 0.4 | 0.9 | 58* | 11
COc1ccc(-n2c(Cc3cccn3C)nnc2SCC(=O)NCCc2ccccc2)cc1 | 0.7 | 0.3 | 34 | 73*
CC(C)(C)c1ccc(-c2nnc(SCCN3C(=O)c4ccccc4C3=O)o2)cc1 | 0.2 | 0.2 | 78* | 84*
CCC(=O)Nc1nnc(CSCc2ccc(F)cc2)s1 | 0.7 | 0.9 | 35 | 6
COc1cccc(NC(=O)CSCc2n[nH]c(=O)[nH]2)c1 | 1.1 | 1 | -6 | -3
Cn1c(=O)c2ccccc2n(Cc2ccccc2F)c1=O | 0.5 | 0.8 | 52* | 24
c1ccc(SCc2nc3ccccc3[nH]2)cc1 | 0.1 | 0.8 | 90* | 16
CCOC(=O)c1ccc(NC2c3ccccc3C(=O)N2c2cccnc2)cc1 (configuration not stated) | 0.1 | 0.2 | 88* | 75*
Cc1ccc(S(=O)(=O)N/N=C/c2c(C)nn(-c3ccccc3)c2C)cc1 | 0.4 | 0.2 | 56* | 75*
Cc1ccccc1Nc1cc2ccccc2c(=O)[nH]1 | 0.7 | 0.9 | 31 | 14
SMILES | CYP2C19 act | CYP2C9 activ | CYP2C19 inh | CYP2C9 inh
Cc1ccc(-c2nn(CCC(=O)NCC3CCCO3)c(=O)c3ccccc23)cc1 (configuration not stated) | 0.7 | 0.5 | 32 | 54*
CCN(CC)S(=O)(=O)c1cccc(NC(=O)c2cc3ccccc3o2)c1 | 0.9 | 0.6 | 9 | 39
CCCS(=O)(=O)N1CCN(Cc2ccccc2OCC)CC1 | 0.2 | 1 | 75* | 4
COCCn1c(SCC(=O)c2cccc(OC)c2)nnc1-c1ccco1 | 0.7 | 0.7 | 31 | 26
COc1ccc2cc(CN(Cc3ccco3)Cc3nnnn3C3CCCCC3)c(=O)[nH]c2c1 | 0.2 | 0.1 | 84* | 87*
COc1ccc(Cn2nnnc2C(c2cc(OC)ccc2OC)N2CCC(C(N)=O)CC2)cc1 (configuration not stated) | 0.6 | 1 | 38 | 4
OCCNCc1cc(Br)ccc1OCc1ccc(Cl)cc1 | 0.5 | 1 | 53* | -3
COc1cc2c(cc1OC)C1=NC(=O)CN1C(SCc1ccc(C)cc1)=N2 | 1 | 1 | -4 | 0
COc1ccc(C(=O)NCCn2cc(SCC(=O)NCc3ccco3)c3ccccc32)cc1 | 0 | 0.1 | 96* | 85*

Source: PubChem BioAssay (Sanford-Burnham Center for Chemical Genomics)
